Values joined by “and” are separate entries in the source; they are usually repeats but may differ in a detail not shown here. Identical values can stand only once. Results filed as inconclusive are left out. Values without a mark were called inactive. Active and inactive are the calls of the source. Calls come from the whole dose curve; as a rule, active = well fitted cell-killing curve with a large enough effect in the repeat runs; inconclusive = weak or mixed curves, or effect the other way; inactive = flat fitted curve, though single readings scatter.
% is set by controls: 0 for no effect and ±100 for the full control effect; potency is the fitted concentration of half-maximal effect.

This test in a line: cAMP Responsive Elements (CRE) small molecule agonists, cell-based qHTS assay: qHTS cell viability counter screen (AID 2060914). Note: nearly all actives have a fitted effect of over 50% in size. Conditions: CRE-bla HEK293T viability, CellTiter-Glo luminescence, 5 h; series mostly up to 92.4 µM; activity change, negative = cytotoxicity: at the top concentration. An outline of the steps:
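Cytotoxicity counter screen multiplexed with the CRE-bla reporter assay in HEK 293T cells: 3 h compound exposure at 37 °C, followed by CellTiter-Glo luminescence measured in the same wells.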
Background: qHTS replaces the single test concentration by a dilution series.
In the case of `CC1(C)[C@H](C(=O)OCc2cccc(Oc3ccccc3)c2)[C@@H]1C=C(Cl)Cl`, the “activity change, negative = cytotoxicity” value is 4.58%.

With `O=C(O)c1cccc(C(=O)O)c1`, the Potency result was “inactive”.

For `CN(C)CCCN`, the Potency result is “inactive”.

As to `CCN(CC)CCNC(=O)c1c(C)[nH]c(/C=C2\C(=O)Nc3ccc(F)cc32)c1C`, the “activity change, negative = cytotoxicity” value is 6.4% [at 42.5 µM].

Turning to `CC/C(=C(\c1ccccc1)c1ccc(OCCN(C)C)cc1)c1ccccc1`, the Potency entry is “inactive”.

In the case of `O=S(=O)(O)c1ccc2nc(-c3ccccc3)[nH]c2c1`, the Potency is 29.1 µM (active) and 21.1 µM (active).

As for `CN1C(CCl)Nc2cc(Cl)c(S(N)(=O)=O)cc2S1(=O)=O` (stereo not given), the “activity change, negative = cytotoxicity” value was -7.5% [at 42.5 µM].

For the molecule `Nc1cccnc1N`, the “activity change, negative = cytotoxicity” value is -0.0798%.

Regarding `CC(C(=O)O)c1ccc(-c2ccccc2)c(F)c1` (stereo not given), the “activity change, negative = cytotoxicity” value was -7.53%.

For `O=C(Cl)c1ccc(C(=O)Cl)cc1`, the Potency result was “inactive”.

For `COC(=O)c1ccccc1O`, the “activity change, negative = cytotoxicity” value was -4.33%.

`CC[C@H](C)COC(=O)/C=C/c1ccc(N=Cc2ccc(OC)cc2)cc1`: the “activity change, negative = cytotoxicity” value is -26%.

For the molecule `CCOc1ccc([N+](=O)[O-])cc1`, the “activity change, negative = cytotoxicity” value was -20.2%.

On to `CCNc1nc(NC(C)CC)nc(OC)n1` (stereo not given), for which the “activity change, negative = cytotoxicity” value was -0.333%.

Take `COC(=O)NN`: the “activity change, negative = cytotoxicity” value was -0.62%.

`CC(C)(C)c1ccc(OCC2CO2)cc1` (stereo not given): the “activity change, negative = cytotoxicity” value was 1.08%.

As to `CC(C)Cc1ccc(CC(=O)O)cc1`, the “activity change, negative = cytotoxicity” value was -10.6% [at 42.5 µM].

With `C[C@H]1C[C@H](O)c2ccsc2S1(=O)=O`, the “activity change, negative = cytotoxicity” value is 13.5% [at 42.5 µM].

With `O=C1CCCCCN1SSN1CCCCCC1=O`, the “activity change, negative = cytotoxicity” value is -9.02%.

Regarding `Cc1c(C2(c3cc(Br)c(O)c(Br)c3C)OS(=O)(=O)c3ccccc32)cc(Br)c(O)c1Br`, the Potency was 52.9 µM (active).

For the molecule `C=C1CC[C@H](O)C/C1=C\C=C1/CCC[C@]2(C)[C@@H]([C@H](C)CCCC(C)C)CC[C@@H]12`, the “activity change, negative = cytotoxicity” value was 0.614%.

In the case of `OCCNCCO`, the Potency entry is “inactive”.

On to `CC1CCCC(=O)C1=O` (stereo not given), for which the “activity change, negative = cytotoxicity” value was 10.2%.

Take `c1ccc(Cc2ccccc2)cc1`: the “activity change, negative = cytotoxicity” value is -3.53%.

As for `O=c1cc(-c2ccccc2)oc2ccc3ccccc3c12`, the Potency is 21.7 µM (active).

Take `CC(C)c1ccc2c(c1)CC[C@H]1[C@](C)(CN)CCC[C@]21C`: the “activity change, negative = cytotoxicity” value is -12.6%.

As to `C=CC(=O)OCCCl`, the “activity change, negative = cytotoxicity” value was -13%.

Consider `FC(F)(F)c1cccc(Cl)c1`, for which the “activity change, negative = cytotoxicity” value was -19.5%.

In the case of `COc1ccc(C(C)=O)cc1`, the “activity change, negative = cytotoxicity” value was 5.14%.

With `CCC(C)(Oc1ccc(C2(c3ccc(OC(C)(CC)C(=O)O)cc3)CCCCC2)cc1)C(=O)O` (stereo not given), the “activity change, negative = cytotoxicity” value is 2.98% [at 42.5 µM].

Take `CCN(C)C(=O)Oc1cccc([C@H](C)N(C)C)c1`: the “activity change, negative = cytotoxicity” value was -4.24% [at 42.5 µM].

Consider `CC(C)C1CCC(C(=O)N[C@H](Cc2ccccc2)C(=O)O)CC1` (stereo not given in full), for which the “activity change, negative = cytotoxicity” value is 10.9% [at 42.5 µM].

Consider `CCc1ccc(O)c(C(C)(C)C)c1`, for which the “activity change, negative = cytotoxicity” value is -22.4%.

For the molecule `O=C(O)/C=C/C(=O)O`, the Potency result was “inactive”.

Regarding `Nc1ccn(C2CO[C@H](CO)O2)c(=O)n1` (stereo not given in full), the “activity change, negative = cytotoxicity” value is 19% [at 42.5 µM].

For `CC(CCl)OC(C)CCl` (stereo not given), the “activity change, negative = cytotoxicity” value was 6.52%.

Turning to `COCCOC(=O)CC#N`, the “activity change, negative = cytotoxicity” value is 2.39%.

Take `CC1=C(CC=O)C(C)(C)CCC1`: the “activity change, negative = cytotoxicity” value is -2.88%.

Take `CSc1nc(NC2CC2)nc(NC(C)(C)C)n1`: the “activity change, negative = cytotoxicity” value is -17.5%.

With `CCc1c(C)[nH]c2c1C(=O)C(CN1CCOCC1)CC2` (stereo not given), the “activity change, negative = cytotoxicity” value is -6.36% [at 42.5 µM].

Source of the values: PubChem BioAssay (Tox21).
